Source: PubChem BioAssay
gsp antagonist = qHTS for Antagonists of gsp, the Etiologic Mutation Responsible for Fibrous Dysplasia/McCune-Albright Syndrome: qHTS. Potency, µM (titrated, usually from 76.9 µM), for the others: at the highest dose activity change, negative = inhibition, most hits filed as inhibitors. AID 624288, 2012. 0.4% of 340,000 active. gsp-mutant cells, cAMP HTRF, 30 min; calls by dose curve; cell line not stated here;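 further: intracellular cAMP measured with PDE inhibitor Ro 20-1724 present during compound exposure; potency means the concentration at half of the fitted maximal effect; on the % scale 0 is the no-effect control and ±100 the full control effect; nearly all actives have a fitted effect of over 65% in size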
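Cells in G418 medium, seeded 16-24 h, 37C; buffer exchange to DPBS + 1 mM CaCl2, 0.5 mM MgCl2, 0.05% BSA; cpds in DMSO + […] (300 uM stock), 30 min 37C; HTRF cAMP detection.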
RXFP1 agonist = qHTS Assay for Agonists of the Relaxin Receptor RXFP1 | Relaxin receptor 1 (Homo sapiens), Q9HBX9 | HEK293T-RXFP1 cAMP TR-FRET, 30 min; response scale: percent of porcine relaxin response, buffer zero | Potency, µM (highest dose often 57.5 µM), for inactives: top-dose activation, usual class: activators | 0.3% of 370,000 active | AID 2676, 2010; active means well fitted activation curve with a large enough effect; inconclusive means small, poorly fitted or top-dose-only effect; further: potency means the concentration at half of the fitted maximal effect; on the % scale 0 is the no-effect control and ±100 the full control effect; nearly all actives have a fitted effect of over 60% in size
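HEK293T cells stably expressing RXFP1 were pretreated with the PDE4 inhibitor Ro 20174, exposed to compounds for 30 min at 37C, lysed, and cAMP was read by TR-FRET. Data normalized to buffer (basal) and 29 nM porcine relaxin (100%).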
RXFP1 antagonist = qHTS Assay for Antagonists of the Relaxin Receptor RXFP1 | 0.59% of 350,000 active | Relaxin receptor 1 (Homo sapiens), Q9HBX9 | HEK293-RXFP1, relaxin-stimulated cAMP HTRF, 30 min; hits give low values | activity change, negative = inhibition, % at 57.5 µM;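 active means activity change of -60% or lower, but not beyond a set lower limit; inconclusive means change between -60% and -40%, or beyond the set limit; inactive means change above -40%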; further: on the % scale 0 is the no-effect control and ±100 the full control effect
TSHR antagonist = Antagonists of the Thyroid Stimulating Hormone Receptor: HTS campaign. TSHR-expressing cells, TSH-stimulated cAMP HTRF, 2 h; hits give low values. activity change, negative = inhibition, % at 11.5 µM. 0.2% of 330,000 active. AID 504810, 2011;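 active means activity change below a set negative limit, meaning inhibition stronger than a set level, cut at about -70% in these data; inconclusive means activity change between two set negative limits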; further: on the % scale 0 is the no-effect control and ±100 the full control effect
Target sequence (P16473 whole entry, looked up): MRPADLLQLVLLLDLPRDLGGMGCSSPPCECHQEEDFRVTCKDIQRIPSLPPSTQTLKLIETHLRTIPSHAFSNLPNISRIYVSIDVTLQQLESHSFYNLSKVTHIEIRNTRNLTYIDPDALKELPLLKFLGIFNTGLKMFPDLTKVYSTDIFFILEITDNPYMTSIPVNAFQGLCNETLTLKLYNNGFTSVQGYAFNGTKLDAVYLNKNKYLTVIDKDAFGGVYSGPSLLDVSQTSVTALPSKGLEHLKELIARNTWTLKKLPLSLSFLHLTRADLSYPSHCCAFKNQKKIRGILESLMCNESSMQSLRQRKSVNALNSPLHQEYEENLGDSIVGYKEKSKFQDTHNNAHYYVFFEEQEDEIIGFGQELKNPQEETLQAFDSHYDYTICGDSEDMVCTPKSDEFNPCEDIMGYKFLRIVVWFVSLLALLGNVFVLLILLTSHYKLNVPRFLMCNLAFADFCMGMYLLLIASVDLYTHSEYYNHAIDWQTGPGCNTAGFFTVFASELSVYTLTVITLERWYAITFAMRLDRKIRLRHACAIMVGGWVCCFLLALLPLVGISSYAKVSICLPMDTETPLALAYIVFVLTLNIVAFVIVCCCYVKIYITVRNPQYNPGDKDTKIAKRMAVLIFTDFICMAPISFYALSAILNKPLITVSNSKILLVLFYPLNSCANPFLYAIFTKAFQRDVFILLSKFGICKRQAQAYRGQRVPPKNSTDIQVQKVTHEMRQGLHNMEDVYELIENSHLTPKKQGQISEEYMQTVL
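Read-out is FRET at 665 nm (cryptate excitation 337 nm) from a cryptate-tagged anti-cAMP antibody, competed by cell cAMP against cAMP-d2. Compounds are tested on freshly harvested TSHR cells challenged with 4nM TSH (EC80) for 2 hours at 37 deg C.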
gsp agonist = qHTS for Agonist of gsp, the Etiologic Mutation Responsible for Fibrous Dysplasia/McCune-Albright Syndrome: qHTS. gsp mutant cells, cAMP HTRF, 30 min. Potency, µM (titrated, usually from 76.9 µM), for the others: top-dose activation (cAMP increase), usual class: activators. 0.13% of 340,000 active. AID 624287, 2012; active means well fitted activation curve with a large enough effect; inconclusive means small, poorly fitted or top-dose-only effect, or another doubt; inactive means no such curve, though single readings can be large or run the other way; cell line not stated here;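 further: phosphodiesterase inhibitor Ro 20-1724 added with compounds to block cAMP breakdown; potency means the concentration at half of the fitted maximal effect; nearly all actives have a fitted effect of over 60% in size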
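Cells stably selected in G418 were plated at 2000/well, grown 16-24 hr, then given compounds in DMSO with the PDE inhibitor […] (300 uM solution added) for 30 min at 37C; cAMP was read by HTRF.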
Active calls of the source: *; [ ] = another dose, or the depositor's remark. Hits are enriched below; roughly 1% of the tested compounds scored in any of these assays.

How did COc1ccccc1CNS(=O)(=O)c1cc(C(=O)Nc2cccc(C(F)(F)F)c2)ccc1F do in these assays?
RXFP1 agonist: 0.9%; RXFP1 antagonist: 6.0

How did CC(=O)c1ccc(N2CCN(S(=O)(=O)c3ccc(-c4cc(C(F)(F)F)on4)s3)CC2)cc1 do in these assays?
RXFP1 agonist: -0.2%; RXFP1 antagonist: 1.7

Results for CCCOc1ccc(/C=N/NC(=O)c2nnn(-c3nonc3N)c2-c2cccs2)cc1OC ?
gsp antagonist: 31.6µM*; RXFP1 agonist: 1.6%; RXFP1 antagonist: -15.9; TSHR antagonist: -4.0; gsp agonist: -21.6%

How did Cc1ccc(-n2c(=O)c3c(cnn3C)n(CC(=O)Nc3cccc(C)c3)c2=O)cc1 do in these assays?
RXFP1 agonist: -1.3%

How did COC(=O)c1cccc(Cn2c(Cl)c(/C=N/Nc3ccccc3C)sc2=O)c1 do in these assays?
gsp antagonist: -0.3%; RXFP1 agonist: -0.9%; RXFP1 antagonist: -19.8; TSHR antagonist: -9.6; gsp agonist: -3.0%

How did COc1ccc(NC(=O)c2nc(S(=O)(=O)Cc3ccc(C)cc3)ncc2Cl)cc1 do in these assays?
RXFP1 agonist: 2.9%; RXFP1 antagonist: -117.7*

What do the screens show for `CCOC(=O)c1c(NC(=S)NCCc2ccccc2)sc2c1CC(C(C)C)OC2` (stereo not drawn)?
gsp antagonist: -6.4%; RXFP1 agonist: -0.2%; RXFP1 antagonist: 15.2; TSHR antagonist: -2.0; gsp agonist: 29.2%

Results for CCCc1ccc2oc(C(=O)NCCc3nc(C(=O)OCC)cs3)c(C)c2c1 ?
gsp antagonist: inconclusive; RXFP1 agonist: 0.2%; RXFP1 antagonist: -78.6*; TSHR antagonist: -15.4; gsp agonist: 18.1%[15.4 µM]

Results for CCOC(=O)C(C)NC(=O)c1c(C)oc2ncn(CC(C)C)c(=O)c12 (stereo not drawn) ?
RXFP1 agonist: -2.6%

What do the screens show for `Cc1cccc(N2CCN(C(=O)C3CCN(C(=O)c4cc5sccc5n4C)CC3)CC2C)c1` (stereo not drawn)?
RXFP1 agonist: 0.1%; RXFP1 antagonist: -65.3*

Results for CCN(CC)S(=O)(=O)c1ccc(C(=O)Nc2nnc(NC(=S)Nc3ccccc3)s2)cc1 ?
gsp antagonist: -4.9%; RXFP1 agonist: -0.5%; RXFP1 antagonist: -84.9*; TSHR antagonist: -12.0; gsp agonist: -6.4%[15.4 µM]

What do the screens show for `CC(C)C[C@H](NC(=O)CNC(=O)[C@H](Cc1ccc(O)cc1)NC(=O)[C@H](CO)NC(=O)[C@H](Cc1c[nH]c2ccccc12)NC(=O)[C@H](Cc1cnc[nH]1)NC(=O)[C@@H]1CCC(=O)N1)C(=O)N[C@@H](CCCN=C(N)N)C(=O)N1CCC[C@H]1C(=O)NCC(N)=O` (stereo in doubt)?
RXFP1 antagonist: 22.9

What do the screens show for `Cc1cc(F)ccc1-n1nnc(C(N)=O)c1C`?
RXFP1 agonist: -0.1%

How did CCOc1cccc(CNc2ccc(O)cc2)c1OCc1ccc(Cl)cc1Cl do in these assays?
gsp antagonist: inconclusive; RXFP1 agonist: 0.7%; RXFP1 antagonist: inconclusive; TSHR antagonist: -18.3; gsp agonist: 4.0%

What do the screens show for `O=Cc1s/c(=N\S(=O)(=O)c2ccccc2)n(CCCCl)c1Cl`?
gsp antagonist: -2.5%; RXFP1 agonist: 1.3%; RXFP1 antagonist: inconclusive; TSHR antagonist: -70.1*; gsp agonist: -32.3%

How did COc1ccc(OC)c(CNC(=O)c2ccc3nc(C(C)C)oc3c2)c1 do in these assays?
RXFP1 agonist: -0.5%; RXFP1 antagonist: -26.3

How did O=C(Nc1ccc(Cc2ccncc2)cc1)C1CCC(N2C(=O)C3C4C=CC(C5CC45)C3C2=O)CC1 (stereo not drawn) do in these assays?
gsp antagonist: 7.94µM*; RXFP1 agonist: -1.5%; RXFP1 antagonist: -16.1; TSHR antagonist: -23.3; gsp agonist: inconclusive

Results for CCCCS(=O)(=O)c1oc(-c2cccs2)nc1S(=O)(=O)c1ccc(F)cc1 ?
RXFP1 agonist: 0.7%; RXFP1 antagonist: -76.3*

Results for CCN(CC)S(=O)(=O)c1ccc(C(=O)Nc2ccc(Cc3ccncc3)cc2)cc1 ?
gsp antagonist: 50.1µM*; RXFP1 agonist: -0.1%; RXFP1 antagonist: -19.9; TSHR antagonist: -30.2; gsp agonist: 34.6%

How did COc1ccc2c(c1)CCc1c(C(=O)N3CCCc4ccccc43)noc1-2 do in these assays?
gsp antagonist: 39.8µM*; RXFP1 agonist: -1.0%; RXFP1 antagonist: -20.2; TSHR antagonist: -25.5; gsp agonist: -5.3%

How did CCC(Oc1ccccc1)C(=O)N1CCN(Cc2cc(=O)n3nc(-c4cccc(C)c4)sc3n2)CC1 (stereo not drawn) do in these assays?
RXFP1 agonist: 6.9%

What do the screens show for `COc1ccc2c(c1)CCc1c(C(=O)N3CCOCC3)noc1-2`?
gsp antagonist: -6.8%; RXFP1 agonist: -0.5%; RXFP1 antagonist: -11.9; TSHR antagonist: -12.9; gsp agonist: 4.6%

How did CCCCCCCCCCCCCCCCCCOC[C@H](COP(=O)([O-])OCC[N+](C)(C)C)OC do in these assays?
TSHR antagonist: -81.3*

Results for CN1CCC(NCCC(c2ccc(F)cc2)c2ccc(Cl)cc2)CC1 (stereo not drawn) ?
gsp antagonist: 11.0%; RXFP1 agonist: -0.2%; RXFP1 antagonist: -85.5*; TSHR antagonist: 10.1; gsp agonist: -1.9%[15.4 µM]

Results for CCc1cccc(C)c1NC(=O)Cn1nnc(-c2nc(-c3ccccc3F)no2)c1N ?
RXFP1 agonist: 3.0%; RXFP1 antagonist: 3.8

How did O=Cc1cc(N=Nc2ccccc2Cl)ccc1O do in these assays?
gsp antagonist: inconclusive; RXFP1 agonist: -2.3%; RXFP1 antagonist: -64.8*; TSHR antagonist: -38.9; gsp agonist: -16.5%

What do the screens show for `CC(OC(=O)/C(C#N)=C/c1ccc(N(C)C)cc1)C(=O)N(C)c1ccccc1` (stereo not drawn)?
gsp antagonist: 25.1µM*; RXFP1 agonist: -0.8%; RXFP1 antagonist: -2.1; TSHR antagonist: -11.5; gsp agonist: -34.1%

What do the screens show for `Cc1ccc(C)c(SCC(=O)Nc2cccc(S(=O)(=O)N3CCOCC3)c2)c1`?
gsp antagonist: 2.6%; RXFP1 agonist: 1.6%; RXFP1 antagonist: -2.1; TSHR antagonist: 7.2; gsp agonist: 49.2%[15.4 µM]

What do the screens show for `O=C(c1ccccc1F)N1c2ncnn2C2(CCCCC2)[C@@H]2CCCC[C@@H]21`?
RXFP1 agonist: 1.3%; RXFP1 antagonist: -8.0

How did COc1ccc(OCc2nc(C#N)c(NCc3ccccc3Cl)o2)cc1 do in these assays?
RXFP1 agonist: -9.9%

Results for S=c1nc2c(n[nH]1)c1ccccc1n2CCc1ccccc1 ?
gsp antagonist: 0.7%; RXFP1 agonist: 2.7%; RXFP1 antagonist: -114.6*; TSHR antagonist: -39.8; gsp agonist: -39.8%
